Screening results (PubChem BioAssay)
JMJD2A Tudor inh: JMJD2A Tudor domain (human) inhibition; O75164; AlphaScreen JMJD2A-Tudor / H3K4me3 peptide binding; Potency, µM (series often up to 114 µM), actives largely listed as inhibitors; actives 4.4% (n = 390,000); AID 504339; further: nearly all actives have a fitted effect of over 50% in size
L3MBTL1 block: inhibitors of human L3MBTL1. Q9Y468. AlphaScreen L3MBTL1–H3K9me1 peptide binding. Potency, µM (top dose mostly 57.1 µM), most hits filed as inhibitors. actives 0.66% (n = 230,000). AID 485360; further: nearly all actives have a fitted effect of over 60% in size
Target sequence (Q9Y468 whole entry, looked up): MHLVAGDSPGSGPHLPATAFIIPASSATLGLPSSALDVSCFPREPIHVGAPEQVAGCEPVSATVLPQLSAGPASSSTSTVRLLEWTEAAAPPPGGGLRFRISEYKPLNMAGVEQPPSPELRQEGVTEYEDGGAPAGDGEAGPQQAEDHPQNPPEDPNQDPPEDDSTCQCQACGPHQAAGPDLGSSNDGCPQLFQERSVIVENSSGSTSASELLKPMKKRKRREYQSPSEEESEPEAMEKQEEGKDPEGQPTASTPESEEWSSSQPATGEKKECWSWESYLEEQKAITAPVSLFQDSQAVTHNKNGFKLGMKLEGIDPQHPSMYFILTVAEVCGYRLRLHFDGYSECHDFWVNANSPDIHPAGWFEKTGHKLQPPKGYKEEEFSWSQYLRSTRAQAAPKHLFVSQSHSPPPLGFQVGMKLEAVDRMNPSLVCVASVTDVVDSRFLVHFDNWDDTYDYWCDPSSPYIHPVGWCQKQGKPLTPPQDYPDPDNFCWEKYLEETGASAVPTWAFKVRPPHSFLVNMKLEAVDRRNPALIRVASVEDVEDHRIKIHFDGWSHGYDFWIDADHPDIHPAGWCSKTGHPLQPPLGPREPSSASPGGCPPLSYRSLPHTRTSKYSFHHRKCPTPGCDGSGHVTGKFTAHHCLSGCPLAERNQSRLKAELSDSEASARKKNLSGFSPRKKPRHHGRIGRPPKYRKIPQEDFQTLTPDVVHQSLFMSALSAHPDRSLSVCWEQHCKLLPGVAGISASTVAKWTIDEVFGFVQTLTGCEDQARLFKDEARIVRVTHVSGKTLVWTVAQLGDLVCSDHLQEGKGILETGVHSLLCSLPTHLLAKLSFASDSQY
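L3MBTL1 50 nM + b-AHA-H3(1-15)K9me1 75 nM, 30 min RT; compound added, 30 min RT; streptavidin donor/Ni-chelate acceptor beads 10 ug/mL each final, 30 min RT dark; AlphaScreen read.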
G9a inh: G9a (human) methyltransferase inhibition | G9a H3K9 monomethylation, AlphaScreen, 2 h | Potency, µM (doses to about 102 µM), hits mostly inhibitors | actives 8.8% (n = 350,000) | AID 504332; further: nearly all actives have a fitted effect of over 75% in size
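Enzyme 20 nM + cpd, 15 min RT; add b-H3K9 pep 500 nM / SAM 20 uM; 2 h RT; anti-H3K9me1 Ab 0.5 ug/mL + SA donor / anti-rabbit acceptor beads 20 ug/mL each, 10 min; AlphaScreen read.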
BAZ2B inh: BAZ2B (human) inhibition | Q9UIF8 | AlphaScreen BAZ2B-H3K14Ac peptide displacement | Potency, µM (titrated, usually from 114 µM), actives largely listed as inhibitors | actives 4.4% (n = 360,000); further: nearly all actives have a fitted effect of over 60% in size
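AlphaScreen luminescence quantifies BAZ2B engagement of H3K14Ac peptide; the protein and biotinylated peptide are both at 50 nM final, buffer PBS pH 7.4 with 0.01% Tween-20, all steps at room temperature.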
HP1b chromo inh: HP1-beta chromodomain-methylated histone interaction inhibition | P83916 | AlphaScreen HP1-beta / biotin-H3K9me3 peptide binding | actives 0.56% (n = 390,000) | Potency, µM (doses to about 114 µM), usual class: inhibitors | AID 540317; further: nearly all actives have a fitted effect of over 70% in size
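HP1-beta protein (50 nM final) preincubated 30 min at room temperature with biotinylated H3(1-18)K9me3 peptide (50 nM) in PBS pH 7.4, 0.01% Tween-20, then compound added for 30 min. AlphaScreen streptavidin donor/nickel chelate acceptor beads (10 ug/mL final), 30 min dark, luminescence read.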
Sfp PPTase inh: inhibitors of Bacillus subtilis Sfp phosphopantetheinyl transferase; Q9F4F7; Biochemical Sfp PPTase activity, qHTS; Potency, µM, actives largely listed as inhibitors; actives 3.5% (n = 310,000);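 further: the enzyme is Sfp with the accession as filed and its product quenches rhodamine fluorescence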
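Buffer: 50 mM Hepes-Na pH 7.6, 10 mM MgCl2, 0.01% Nonidet P-40, 0.01% BSA. Enzyme 15 nM, pre-exposed to compound 15 min; substrates then added and fluorescence change tracked over 30 min.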
A number is an active result; . = inactive; ? = inconclusive; / = not tested or not shown; [ ] = another dose, or the depositor's remark. Only some compounds are listed: those with a hit (about 12% of all), similar ones and a draw of the others. The call rests on the fitted dose curve; in most records, active means well fitted curve in the direction sought with a large enough effect; inconclusive means small, poorly fitted or top-dose-only effect, or another doubt; inactive means no such curve, though single readings can be large; an effect the other way counts as inactive or inconclusive.

SMILES	JMJD2A Tudor inh	L3MBTL1 block	G9a inh	BAZ2B inh	HP1b chromo inh	Sfp PPTase inh
Cc1sc(NC(=O)COc2ccccc2)c(C#N)c1C	.	/	10µM	.	?	22.4µM
COc1ccc(NC(=O)CC2NCCNC2=O)c(OC)c1 (stereo not drawn)	.	/	.	.	.	/
O=C1CCN(C(=O)c2ccc(Cl)cc2)N1	89.1µM	.	12.6µM	56.2µM	.	?
O=C1C=CC(=O)C(CNc2ccc(C(=O)OCc3ccccc3)cc2)=C1	39.8µM	/	/	/	39.8µM	/
O=C(O)CCCN1C(=O)/C(=C/c2ccc(-c3nc4ccccc4s3)o2)SC1=S	10µM	?	?	10µM	16µM	40µM
CCN(CC)CCC(=O)Nc1cccc2c1C(=O)c1ccccc1C2=O	?	.	39.8µM	?	.	.
COc1ccc(-c2nc(NC(=O)c3ccccc3)sc2-c2ccc([N+](=O)[O-])cc2)cc1	.	.	.	.	.	.
O=C(O)c1cccc(-c2cccc(-c3nn4c(=O)cc(N5CCNCC5)nc4s3)c2)c1	.	/	/	/	/	/
COc1cc(C(=O)OCc2cc(=O)n3nc(C4CCCCC4)sc3n2)cc(OC)c1OC	.	/	.	.	.	/
O=C(NCc1ccccc1)[C@]1(C(F)(F)F)C[C@H](CCCO)CCCO1	.	/	/	/	.	.
Cc1ccc2sc(NNC(=O)c3cc(=O)c4ccccc4o3)nc2c1C	56.2µM	?	7.08µM	50.1µM	?	8.91µM
CCOc1ccc2ncc3c(-c4ccc(C)cc4)nn(-c4cccc(F)c4)c3c2c1	.	/	.	/	.	/
COc1ccc(S(=O)(=O)Nc2ccc(N(C)C(C)=O)cc2)cc1	.	/	.	.	.	.
O=C(Cc1ccc(-c2ccccc2)cc1)NCCS(=O)(=O)N1CCN(c2ccccc2)CC1	.	/	.	.	.	/
CN(C)S(=O)(=O)c1ccc2c(c1)c(=O)c(C(=O)N1CCN(c3cccc(Cl)c3)CC1)cn2C	.	/	.	/	.	/
COc1ccc(CCNC(=S)NCCc2c[nH]c3ccccc23)cc1	?	.	44.7µM	35.5µM	.	.
COc1ccccc1C(=O)CSc1nccn1C	.	/	?	.	.	56.2µM
COC(=O)c1c(C)[nH]c(C=Nc2ccc(OC)cc2)c1C	.	.	.	.	.	.
COc1ccc(Cl)cc1NC(=O)C(C)NC(c1ccccc1)c1ccccc1 (stereo not drawn)	.	.	79.4µM	.	.	.
Cc1cnc(NC(=O)C2COc3ccccc3O2)s1 (stereo not drawn)	?	.	35.5µM	?	.	.
Cc1cc(-c2ccccc2)nc2cc(C(=O)Nc3cc(C(F)(F)F)ccc3Cl)nn12	?	/	?	?	.	/
O=C1C=C(C2CCCCC2)C(=O)c2ccccc21	39.8µM	/	/	/	?	/
COc1ccc(CCC(=O)NNC(=O)Nc2ccc(OC)c(OC)c2)cc1	.	/	.	.	.	.
COc1ccc(Nc2cc(C)nc3nc(C)nn23)cc1Cl	.	/	89.1µM	.	.	.
CC1CCC(NC(=O)C2CCN(S(=O)(=O)c3ccc4nc5c(c(C(=O)O)c4c3)CC(C)CC5)CC2)CC1 (stereo not drawn)	.	/	50µM	.	.	.
SMILES	JMJD2A Tudor inh	L3MBTL1 block	G9a inh	BAZ2B inh	HP1b chromo inh	Sfp PPTase inh
CCc1ccc2oc(C(=O)NCc3ccccc3)cc(=O)c2c1	.	/	.	.	.	/
Cc1ccccc1NC(C)C(=O)N/N=C/c1ccccc1OCc1cccc(Br)c1 (stereo not drawn)	.	.	.	.	.	.
C=C(C[C@]1(C(=O)OC)CC2(CC=C(C)C)C(=O)C(C(=O)CC(C)C)=C(O)C(CC=C(C)C)(C1)C2=O)C(=O)OC (stereo partly drawn)	/	/	/	/	/	.
CC(C)CN1C(=O)/C(=C(/C#N)C(=O)NC2CCCCC2)c2ccccc21	?	.	?	?	.	7.08µM
CCc1ccc(NC(=O)CSC2=Nc3ccccc3C3=NC(CCC(=O)NCCc4ccccc4)C(=O)N23)cc1 (stereo not drawn)	.	/	.	.	.	/
Cc1ccc(O)c(N=Nc2ccc(S(=O)(=O)N3CCOCC3)cc2)c1	14.1µM	.	.[12.7 µM]	8.91µM	?	.
O=C(Nc1ccccc1N1CCCC1)c1cccc(-c2cc3ccccc3oc2=O)c1	?	.	?	?	.	.
CCOc1ccc(CNS(=O)(=O)c2cc3c(cc2C)NC(=O)CO3)cc1OC	.	/	.	.	.	/
CCOc1ccc(C2c3[nH]c4ccccc4c3CCN2C(=O)CCc2ccccc2)cc1 (stereo not drawn)	?	/	.	.	.	/
CCCc1cc(C(=O)Nc2c(C)nn(Cc3c(Cl)cccc3Cl)c2C)no1	.	/	.	.	.	/
Nc1ccc(-c2ccc3ccccc3n2)cc1	/	/	19µM	/	/	.
O=C1NCCCCC1NC1CC(=O)N(c2ccccc2)C1=O (stereo not drawn)	.	.	.	.	.	.
Cc1nn(CCC(=O)NNC(=S)Nc2ccc([N+](=O)[O-])cc2)c(C)c1[N+](=O)[O-]	.	.	8.9µM	.	.	.
COc1ccc(-n2c(=O)c3c4c(sc3n(CC(=O)Nc3cc(C)[nH]n3)c2=O)CCC4)c(OC)c1	89.1µM	/	?	/	.	.
Cc1cc(C)nc(N/N=C/C2=C(N3CCOCC3)C(=C/c3ccccc3)/CC2)n1	.	.	10µM	?	.	.
Cc1cc(C)c2c(n1)nn1c(C)c(CCC(=O)NCc3ccc(Cl)cc3)c(C)nc21	.	/	.	.	.	/
O=C1C2C3C=CC(C4CC34)C2C(=O)N1/N=C/c1c[nH]c2ccccc12 (stereo not drawn)	.	/	50µM	.	.	.
CCN(CC)C(=O)Cn1cnc2ccccc2c1=O	.	.	20µM	.	.	.
COc1ccc(OCC(=O)NC2CC(=O)N(c3ccc4c(c3)OCCO4)C2)cc1 (stereo not drawn)	.	/	.	.	.	/
OC(c1cccc(Cl)c1)c1nccc2ccccc12 (stereo not drawn)	.	.	40µM	.	.	.
COCCNc1nc(C)nc2c1nc(-c1ccccc1)n2CCCN1CCCCC1C (stereo not drawn)	/	/	/	/	/	.
Oc1c(Br)cc(Br)c(/C=N/n2c(-c3ccccc3)n[nH]c2=S)c1Br	7.9µM	.	/	50µM	?	?
c1ccc(-c2cnnn2-c2ccccc2)cc1	.	.	.	.	.	.
O=C(O)COc1ccccc1/C=N/NC(=O)c1ccncc1	/	/	.[12.7 µM]	/	/	50.1µM
CCOc1ccccc1-n1c(SCC(N)=O)nnc1-c1cccnc1	.	.[11.4 µM]	?	.	.	.
N#CC1=C(SCC(=O)c2ccccc2)NC2=C(C(=O)CCC2)C1c1ccco1 (stereo not drawn)	?	?	?	?	.	31.6µM
CN(C)C(=O)c1ccc(NC(=O)Cn2nnnc2-c2ccccc2F)cc1	.	/	.	.	.	/
CC(=O)Nc1cccc(/C(C)=N\NC(=O)c2ccc(Cn3nc([N+](=O)[O-])c(Cl)c3C)o2)c1	50µM	.	.[2.33 µM]	.	.	.
O=C(N/N=C/c1ccccc1O)c1cccc2ccccc12	.	.	/	.	.	.
